From PubChem BioAssay
Several values for one entry are separate records, joined by “and”; a condition that tells them apart may be missing. Equal values may be shown once. Inconclusive results are not listed. Activity calls are given as the source filed them. Unless noted, no rule for the calls is given here.

Assays:
[1] = P. berghei load reduction in hepatocytes – cell-based, HepG2, luciferase luminescence, HepG2 viability, primary screen (AID 624349; in the data active = parasite load remaining mostly below about 12%, no sharp cut-off; inactive = mostly above about 10%;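 also: 100% = mean of DMSO negative control wells on the same plate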); settings: P. berghei liver stage in HepG2, luciferase luminescence, concentration not given here; parasite load remaining: stronger effect = lower value; viability: measured here: HepG2 viability without parasites
[2] = signal quenchers or enhancers, Cy5 substrate/SSB – biochemical, NIH Clinical Collection, E. coli SSB, artefact control for HCV NS3 helicase inhibitor project (AID 743268); settings: Cy5-oligo bound E. coli SSB, fluorescence interference
[3] = tested on: Hepatitis C virus NS3 helicase; test: blockers of NS3h binding to DNA – biochemical, fluorescence polarization, NIH Clinical Collection, primary screen (AID 743270); settings: NS3 helicase binding to Cy5-dT15 DNA, stronger effect = higher value, concentration not given here
[4] = target: Single-stranded DNA-binding protein (Escherichia coli (strain K12)) (UniProt P0AGE0); test: SSB-ssDNA binding inhibitors – biochemical, fluorescence polarization, NIH Clinical Collection, counter-screen for HCV NS3 helicase inhibitor project (AID 743271; in the data active = inhibition above about 28%); settings: E. coli SSB-DNA binding, stronger effect = higher value, concentration not given here
[5] = compounds distorting NS3 helicase fluorescence signal – biochemical, NIH Clinical Collection, artefact control for HCV NS3 helicase inhibitor project (AID 743272); settings: fluorescence interference counterscreen, HCV NS3 helicase assay; stronger effect = lower value;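 also: HCV NS3 helicase with a Cy5 labelled single stranded DNA probe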
[6] = tested on: Neuropilin-2 / VEGF-C interaction (human); test: small molecules blocking Neuropilin-2/VEGF-C interaction – biochemical, microplate binding format, z-score (AID 743281); settings: microplate NRP2/VEGF-C binding assay; stronger effect = lower value
[7] = modulation of C. elegans fzo-1 (AID 1259413);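 also: fzo-1 mutant C. elegans worms in liquid wells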; settings: C. elegans fzo-1 modulator screen, mean read-out; stronger effect = higher value
[8] = EMT-state selective cytotoxicity in co-culture – imaging, PC-3E GFP, TEM4-18 mCherry, primary screen (AID 1345086;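 active = compounds killing one labelled cell type while sparing the other, by normalised counts and ratio limits, not self-fluorescent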;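 also: cells exposed to compound for 72 h before imaging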;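 as to red/green cell ratio (normalised): normalised mesenchymal count divided by normalised epithelial count so high means epithelial killing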); settings: PC-3E GFP / TEM4-18 mCherry co-culture, imaging cell counts, at 1 µM
[9] = viability loss with induced miR-34 in A549 – imaging, A549 dox-inducible miR-34, nuclei and caspase counts, primary screen (AID 1347080;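 active = compounds whose cell count with miR-34 switched on is under 0.7 times the count with it off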); settings: A549 miR-34 inducible, Hoechst nuclei count, 48 h
[10] = compounds altering HSF1 focus formation in cells – imaging, Selleck Cancer Library (AID 1347162; in the data active = plate-normalised HSF1 focus index below about 0.46); settings: human cells, HSF1 nuclear foci imaging, at 10 µM; SSMD: measured here: HSF1 foci SSMD mean; cell count: measured here: cell number; plate-normalised HSF1 focus index: stronger effect = lower value
[11] = galactose survival enhancers in mitochondrial complex I cybrids – cell-based, galactose medium, ATP luminescence, primary screen (AID 1645843;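 active = z-score of at least 1.8 in each of two replicates, scored against plate mean and spread of sample wells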;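 also: positive z means more ATP and so rescue of galactose-driven cybrid death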); settings: complex I mutant cybrid cells, 72 h, stronger effect = higher value
[12] = tested on: Aerobactin synthetase IucA (Klebsiella pneumoniae); test: inhibition of K. pneumoniae IucA enzyme – biochemical, Tocris library, absorbance (AID 1345561); settings: purified IucA enzyme assay, absorbance (OD) read-out; stronger effect = lower value;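 tested at 8 µM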;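 also: 100% = enzyme without compound and 0% = no enzyme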
[13] = target: ATP-dependent translocase ABCB1 (Homo sapiens) (UniProt P08183); test: P-glycoprotein substrate transport blockade – cell-based (AID 377; in the data active = fluorescence slope change above about 50%); settings: MDR1-expressing cells, fluorescent substrate accumulation slope; stronger effect = higher value; concentration not given here
[14] = compounds altering viability of human ES cells (AID 493140); settings: human embryonic stem cell survival screen; stronger effect = higher value;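 also: cells exposed to compounds for four days before counting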
[15] = viability loss in pontine glioma line – cell-based, SU-DIPG-XVII, MIPE5.0, CellTiter-Glo, qHTS, dose response (AID 1347060; cut-off not given, nearly all actives have AC50 up to about 26 µM); settings: CellTiter-Glo ATP luminescence
[16] = viability loss in pontine glioma line – cell-based, JHH-DIPG-1, MIPE4.0, CellTiter-Glo, qHTS, dose response (AID 1347062; cut-off not given, nearly all actives have AC50 up to about 27 µM;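 as to AC50: cells exposed to compound for two days before readout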); settings: JHH-DIPG-1 viability, CellTiter-Glo ATP luminescence
[17] = viability loss in pontine glioma line – cell-based, SU-DIPG-IV, MIPE4.0, CellTiter-Glo, qHTS, dose response (AID 1347063; cut-off not given, nearly all actives have AC50 up to about 30 µM;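 also: compound exposure lasted 48 hours before the viability readout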); settings: CellTiter-Glo ATP luminescence
[18] = viability loss in pontine glioma line – cell-based, SU-DIPG-XIII, MIPE5.0, CellTiter-Glo, qHTS, dose response (AID 1347064; cut-off not given, nearly all actives have AC50 up to about 23 µM); settings: CellTiter-Glo ATP luminescence
[19] = viability loss in pontine glioma line – cell-based, SU-DIPG-XXV, MIPE5.0, CellTiter-Glo, qHTS, dose response (AID 1347065; cut-off not given, nearly all actives have AC50 up to about 26 µM;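 also: cells exposed to compound for 48 hours before ATP readout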); settings: CellTiter-Glo ATP luminescence
[20] = JHH-DIPG-1 glioma cell viability, MIPE5.0 library, CellTiter-Glo luminescence, qHTS (AID 1347067; cut-off not given, nearly all actives have AC50 up to about 26 µM;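 also: cells exposed to compound for 48 hours before readout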); settings: JHH-DIPG-1 glioma viability, CellTiter-Glo ATP luminescence
[21] = growth inhibition of DIPG cells – cell-based, MIPE5.0 library, qHTS (AID 1347068; cut-off not given, nearly all actives have IC50 up to about 30 µM); settings: SU-DIPG-XXV viability
[22] = MELAS cybrid and Rieske KO viability enhancers – cell-based, MELAS cybrids, Rieske KO mouse fibroblasts, CellTiter-Glo, primary screen (AID 1508586;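 active = mean z-score across replicates of 1.96 or higher in either the MELAS or the Rieske mutant cell line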;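 also: z relative to plate mean and SD of compound and empty wells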); settings: low glucose
[23] = target: NAD(+) hydrolase SARM1 (Homo sapiens) (UniProt Q6SZW1); test: blocking NAD cleavage by SARM1 SAM-TIR – cell lysate, NAD-Glo luminescence (AID 1508614;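 active = compound whose remaining NAD level is above about 45 nM, limit read from the data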;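 also: higher remaining NAD means stronger inhibition of SARM1 NADase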); settings: SAM-TIR HEK293T lysate NADase, at 1 µM, stronger effect = higher value
[24] = viability loss in pontine glioma line – cell-based, SU-DIPG-XIII, MIPE4.0, CellTiter-Glo, qHTS, dose response (AID 1347061; cut-off not given, nearly all actives have AC50 up to about 37 µM;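 also: cells exposed to compound for 48 hours before readout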); settings: CellTiter-Glo ATP luminescence
[25] = growth inhibition of DIPG cells – cell-based, MIPE4.0 library, CellTiter-Glo luminescence, qHTS (AID 1347066; cut-off not given, nearly all actives have AC50 up to about 30 µM;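 also: cells exposed to compound for 48 hours before readout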); settings: SU-DIPG-VI viability, CellTiter-Glo ATP luminescence
[26] = compounds altering circadian rhythm period length – cell-based, LOPAC library, luminescence reporter (AID 2774); settings: circadian reporter cells, at 7 µM, actives lie on both sides;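 also: values are relative to mean of DMSO wells on each plate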
[27] = tested on: Hepatitis C virus NS3 helicase; test: blockers of NS3h binding to ssDNA – biochemical, fluorescence polarization, LOPAC1280 library, primary screen (AID 687035; in the data active = inhibition above about 37%); settings: Purified HCV NS3 helicase, Cy5-dT15 ssDNA binding fluorescence polarization; stronger effect = higher value; concentration not given here
[28] = compounds altering Cy5-DNA-NS3h complex signal – biochemical, LOPAC1280, artefact control for HCV NS3 helicase inhibitor project (AID 687037); settings: Cy5-DNA-NS3h complex fluorescence interference counterscreen
[29] = blockers of cellular phospholipid synthesis – cell-based, LOPAC library, screen 4, primary screen (AID 1347384); settings: animal cells, phospholipid biosynthesis inhibition screen; at 10 µM
[30] = stronger effect = lower value, cell number ratio, induced over uninduced
[31] = measured here: relative caspase fold change +Dox/-Dox
[32] = measured here: total cells with miR-34 induction, stronger effect = lower value
[33] = measured here: total cells without miR-34 induction
[34] = MELAS cybrid survival, CellTiter-Glo 48 h, stronger effect = higher value
[35] = Rieske KO mouse fibroblast survival, CellTiter-Glo 72 h

Sequence of ATP-dependent translocase ABCB1 (Homo sapiens) (P08183 whole entry, looked up): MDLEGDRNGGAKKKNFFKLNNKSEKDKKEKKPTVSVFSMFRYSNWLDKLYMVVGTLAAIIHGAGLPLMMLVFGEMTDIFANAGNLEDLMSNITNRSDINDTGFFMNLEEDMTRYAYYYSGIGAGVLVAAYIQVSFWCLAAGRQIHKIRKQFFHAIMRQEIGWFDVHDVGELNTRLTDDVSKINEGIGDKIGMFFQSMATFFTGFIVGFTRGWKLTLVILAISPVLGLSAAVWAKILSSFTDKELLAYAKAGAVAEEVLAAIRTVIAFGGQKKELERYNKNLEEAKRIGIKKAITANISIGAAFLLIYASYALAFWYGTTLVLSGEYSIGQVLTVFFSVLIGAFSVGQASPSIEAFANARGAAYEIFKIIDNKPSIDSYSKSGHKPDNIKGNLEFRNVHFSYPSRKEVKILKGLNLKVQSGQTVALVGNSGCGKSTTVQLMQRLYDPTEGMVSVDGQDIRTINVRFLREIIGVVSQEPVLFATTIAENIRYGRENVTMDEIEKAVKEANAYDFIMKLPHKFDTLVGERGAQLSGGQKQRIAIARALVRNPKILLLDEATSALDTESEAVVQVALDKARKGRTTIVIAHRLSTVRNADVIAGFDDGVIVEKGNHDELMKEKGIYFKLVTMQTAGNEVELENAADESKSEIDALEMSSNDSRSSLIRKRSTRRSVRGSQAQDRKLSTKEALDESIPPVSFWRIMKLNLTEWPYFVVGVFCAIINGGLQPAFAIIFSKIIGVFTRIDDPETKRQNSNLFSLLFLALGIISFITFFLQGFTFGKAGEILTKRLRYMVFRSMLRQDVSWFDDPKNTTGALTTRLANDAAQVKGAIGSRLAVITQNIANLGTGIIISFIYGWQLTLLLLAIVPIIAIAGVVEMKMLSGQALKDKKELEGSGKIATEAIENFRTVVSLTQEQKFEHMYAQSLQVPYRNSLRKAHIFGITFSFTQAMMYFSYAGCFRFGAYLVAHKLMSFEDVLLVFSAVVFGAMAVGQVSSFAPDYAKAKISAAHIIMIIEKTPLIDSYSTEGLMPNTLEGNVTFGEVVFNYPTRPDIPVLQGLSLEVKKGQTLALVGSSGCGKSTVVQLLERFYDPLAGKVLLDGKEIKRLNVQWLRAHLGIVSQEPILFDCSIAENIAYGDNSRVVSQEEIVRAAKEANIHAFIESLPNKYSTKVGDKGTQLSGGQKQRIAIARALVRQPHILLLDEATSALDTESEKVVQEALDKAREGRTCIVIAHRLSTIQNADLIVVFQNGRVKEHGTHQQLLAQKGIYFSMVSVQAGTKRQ
Sequence of NAD(+) hydrolase SARM1 (Homo sapiens) (Q6SZW1 whole entry, looked up): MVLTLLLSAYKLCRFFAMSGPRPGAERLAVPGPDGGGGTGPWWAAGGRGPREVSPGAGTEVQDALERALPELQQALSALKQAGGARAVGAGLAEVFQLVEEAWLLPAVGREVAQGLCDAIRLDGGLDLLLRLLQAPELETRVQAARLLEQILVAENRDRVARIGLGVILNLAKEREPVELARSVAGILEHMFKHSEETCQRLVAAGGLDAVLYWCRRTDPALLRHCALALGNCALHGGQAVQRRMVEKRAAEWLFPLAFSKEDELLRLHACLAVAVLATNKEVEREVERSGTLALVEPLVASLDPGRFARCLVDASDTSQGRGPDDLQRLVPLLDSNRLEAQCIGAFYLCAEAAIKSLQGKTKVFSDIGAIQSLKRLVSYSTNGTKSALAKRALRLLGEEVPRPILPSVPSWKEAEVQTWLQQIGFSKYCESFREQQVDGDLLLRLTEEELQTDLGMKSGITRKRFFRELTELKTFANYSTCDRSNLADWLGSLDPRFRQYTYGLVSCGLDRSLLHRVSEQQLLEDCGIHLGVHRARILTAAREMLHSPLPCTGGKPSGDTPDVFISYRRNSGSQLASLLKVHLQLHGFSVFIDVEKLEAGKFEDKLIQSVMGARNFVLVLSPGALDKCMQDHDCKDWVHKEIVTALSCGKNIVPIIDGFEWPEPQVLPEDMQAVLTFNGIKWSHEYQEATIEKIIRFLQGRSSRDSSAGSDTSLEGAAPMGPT

CC[C@]1(O)CC2CN(CCc3c([nH]c4ccccc34)[C@@](C(=O)OC)(c3cc4c(cc3OC)N(C=O)[C@H]3[C@@](O)(C(=O)OC)[C@H](OC(C)=O)[C@]5(CC)C=CCN6CC[C@]43[C@@H]65)C2)C1 (some centres not stated)
103% and 123%: viability [1]
2.57: fold change [9, 31]
0.19: normalised cell number ([8]; measured here: epithelial PC-3E GFP cell survival)
6460: cell count [10]
0.13: normalised cell number ([8]; measured here: mesenchymal TEM4-18 mCherry cell survival)
1630: cell count [9, 33]
1.41: SSMD [10]
1600: cell count [9, 32]
inactive: parasite load remaining [1] 70.4% and 43.2% | fluorescence ratio [2] 0.94 | inhibition [3] -2.84% | inhibition [4] 0.39% | fluorescence ratio [5] 0.92 | outcome [6] | mean signal [7] 261 | red/green cell ratio (normalised) ([8]; actives lie on both sides, counts scaled to control wells, 1 = unselective) 0.69 | fold change [9, 30] 0.983 | plate-normalised HSF1 focus index [10] 1.08

CCOC(=O)C1(CCCCCCOc2ccc(Cl)cc2)CO1 (configuration not stated)
8740: cell count [9, 33]
7740: cell count [9, 32]
inactive: parasite load remaining [1] 85.5% | fluorescence ratio [2] 1.01 | inhibition [3] 1.98% | inhibition [4] -2.41% | fluorescence ratio [5] 0.93 | z-score [6] -0.326 | mean signal [7] 266 | fold change [9, 30] 0.886 | z-score [11] 0.13
89%: viability [1]
1.28: fold change [9, 31]

CC[C@@H]1C(=O)OC[C@@H]1Cc1cncn1C
inactive: fluorescence ratio [2] 0.93 | inhibition [3] -5.94% | inhibition [4] 1.44% | fluorescence ratio [5] 0.86 | z-score [6] -0.47 | mean signal [7] 280 | remaining activity [12] 110%

OC[C@H]1O[C@@H](n2cnc3c(N[C@H]4CCC[C@@H]4O)ncnc32)[C@@H](O)C1O (some centres not stated)
67.3%: viability [1]
inactive: parasite load remaining [1] 54.4% | fluorescence ratio [2] 1.01 | inhibition [3] -1.09% | inhibition [4] -2.76% | fluorescence ratio [5] 0.98 | z-score [6] -0.495 | mean signal [7] 261

CC(=O)SCC(Cc1ccccc1)C(=O)NCC(=O)OCc1ccccc1 (configuration not stated)
inactive: fluorescence slope change [13] 12.8% | survival [14] 6.5 | fluorescence ratio [2] 0.96 | inhibition [3] 3.56% | inhibition [4] 2.21% | fluorescence ratio [5] 0.86 | z-score [6] -0.263 | mean signal [7] 251 | outcome [15] | outcome [18] | outcome [19] | outcome [20] | outcome [21] | z-score [22, 34] -0.406 and 0.283 and 0.224 | remaining NAD [23] 10 nM | z-score [11] 0.9 and 0.57
active: AC50 [16] 469 nM | AC50 [17] 833 nM
0.561 and 0.494 and -0.589: z-score [22, 35]

CN1CCN2c3ncccc3Cc3ccccc3C2C1 (configuration not stated)
9270 and 8700 and 7820: cell count [9, 32]
inactive: parasite load remaining [1] 85% | fluorescence ratio [2] 0.98 | inhibition [3] -1.97% | inhibition [4] -2.76% | fluorescence ratio [5] 0.93 | z-score [6] -0.469 | mean signal [7] 257 | remaining activity [12] 106% | outcome [15] | outcome [24] | outcome [16] | outcome [18] | outcome [19] | outcome [25] | outcome [20] | outcome [21] | fold change [9, 30] 0.923 and 0.892 and 0.933 | z-score [22, 34] 0.00763 and -0.808 | z-score [11] 0.645 and -0.265
10000 and 9750 and 8380: cell count [9, 33]
76.9%: viability [1]
0.866 and 0.0762: z-score [22, 35]
1.2 and 4.96 and 1.4: fold change [9, 31]

OC[C@H]1O[C@@H](n2cnc3c(NC4CCCC4)nc(Cl)nc32)[C@@H](O)C1O (some centres not stated)
67.2%: viability [1]
inactive: parasite load remaining [1] 65.4% | fluorescence ratio [2] 0.94 | inhibition [3] -2.84% | inhibition [4] -1.97% | fluorescence ratio [5] 0.97 | z-score [6] -0.619 | mean signal [7] 256

C#C[C@]1(O)CC[C@H]2[C@@H]3CCC4=Cc5oncc5CC4(C)[C@H]3CCC21C (some centres not stated)
1.79: fold change [9, 31]
8170: cell count [9, 33]
inactive: period change [26] 0.035 h | inhibition [27] 0% | fluorescence ratio (interference) [28] 1 | mean signal [7] 250 | fold change [9, 30] 0.894 | outcome [29] | z-score [11] -0.725
7310: cell count [9, 32]
